SMILES strings stand for the structures. Among all 44,000 compounds or so, about 30 (0.07%) were called active. Inconclusive results (about 1%) are left out. Rule as the data show it: active = inhibition above about 54% (passing the limit was not always enough); inconclusive = no clear call, values can overlap the other calls. The list comes from a sample in which actives are over-represented; it also holds similar structures and randomly drawn compounds.

The values that follow come from PubChem BioAssay AID624260 (Broad Institute, 2012).

In this experiment the target is Histone-lysine N-methyltransferase NSD2 (Homo sapiens) (UniProt O96028). The experiment is described as follows: inhibitors of human NSD2, primary screen, biochemical, plate reader, single point (AID 624260).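 Also: inhibitors reduce the monomethyl H3K36 fluorescence signal.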 The following applies: NSD2-SET H3K36me1 DELFIA fluorescence, at 12.5 µM, active compounds read high.
Sequence of Histone-lysine N-methyltransferase NSD2 (Homo sapiens) (O96028 whole entry, looked up): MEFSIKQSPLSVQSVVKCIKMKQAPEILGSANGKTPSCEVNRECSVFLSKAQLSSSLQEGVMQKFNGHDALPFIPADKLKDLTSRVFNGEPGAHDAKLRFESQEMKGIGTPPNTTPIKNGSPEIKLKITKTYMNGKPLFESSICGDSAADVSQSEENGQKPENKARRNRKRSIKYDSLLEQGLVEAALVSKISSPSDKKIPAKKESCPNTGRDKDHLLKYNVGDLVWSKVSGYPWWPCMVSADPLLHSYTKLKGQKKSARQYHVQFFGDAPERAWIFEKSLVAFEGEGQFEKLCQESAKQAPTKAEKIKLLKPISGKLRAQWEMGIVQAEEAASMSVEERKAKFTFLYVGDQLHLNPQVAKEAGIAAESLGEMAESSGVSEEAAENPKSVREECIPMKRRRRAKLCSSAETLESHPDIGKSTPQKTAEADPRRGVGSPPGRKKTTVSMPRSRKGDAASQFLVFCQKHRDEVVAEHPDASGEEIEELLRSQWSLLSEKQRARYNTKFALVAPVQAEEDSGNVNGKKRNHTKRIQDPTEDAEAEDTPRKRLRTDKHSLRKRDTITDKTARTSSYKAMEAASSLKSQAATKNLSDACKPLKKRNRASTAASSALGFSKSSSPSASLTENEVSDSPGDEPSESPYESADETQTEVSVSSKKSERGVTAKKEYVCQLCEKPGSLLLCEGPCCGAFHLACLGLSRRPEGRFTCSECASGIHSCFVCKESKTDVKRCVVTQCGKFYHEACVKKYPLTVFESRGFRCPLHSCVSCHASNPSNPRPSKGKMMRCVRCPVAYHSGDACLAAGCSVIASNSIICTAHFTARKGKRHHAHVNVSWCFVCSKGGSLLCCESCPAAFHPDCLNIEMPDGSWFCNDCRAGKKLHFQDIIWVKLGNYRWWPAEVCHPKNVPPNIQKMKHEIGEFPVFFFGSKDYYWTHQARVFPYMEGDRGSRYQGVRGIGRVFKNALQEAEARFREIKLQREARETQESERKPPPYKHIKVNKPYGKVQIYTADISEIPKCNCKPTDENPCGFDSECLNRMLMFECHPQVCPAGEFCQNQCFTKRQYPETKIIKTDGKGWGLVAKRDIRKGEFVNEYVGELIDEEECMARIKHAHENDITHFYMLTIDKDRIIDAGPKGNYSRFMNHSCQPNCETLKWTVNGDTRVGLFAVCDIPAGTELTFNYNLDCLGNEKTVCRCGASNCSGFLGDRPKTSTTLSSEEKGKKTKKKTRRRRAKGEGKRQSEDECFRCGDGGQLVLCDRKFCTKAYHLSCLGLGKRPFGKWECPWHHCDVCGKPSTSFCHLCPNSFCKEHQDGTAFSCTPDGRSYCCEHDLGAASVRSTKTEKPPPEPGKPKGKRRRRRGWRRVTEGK
With `CCCN(C)C[C@H]1Oc2cc(C#CCC3CCCC3)ccc2S(=O)(=O)N([C@@H](C)CO)C[C@@H]1C`, the inhibition was 1.41% (inactive).

Consider `COc1ccccc1NC(=O)N[C@H]1CC[C@@H](CC(=O)NCc2ccc(Cl)c(Cl)c2)O[C@H]1CO`, for which the inhibition was -9.36% (inactive).

With `C[C@H](CO)N1C[C@H](C)[C@@H](CN(C)Cc2ccccc2)OCCCC[C@H](C)Oc2ccc(NC(=O)Cc3ccccc3)cc2C1=O`, the inhibition was -3.29% (inactive).

As to `O=C(C[C@H]1CC[C@@H](NC(=O)Nc2ccc(F)cc2)[C@H](CO)O1)NCc1cccc(F)c1`, the inhibition is 9.13% (inactive).

With `C[C@H](CO)N1C[C@H](C)[C@@H](CN(C)Cc2ccc(C(F)(F)F)cc2)Oc2ccc(NC(=O)Cn3cnnn3)cc2CC1=O`, the inhibition is -8% (inactive).

Regarding `C[C@@H]1CN([C@@H](C)CO)C(=O)Cc2cc(NC(=O)Nc3ccc(C(F)(F)F)cc3)ccc2O[C@H]1CN(C)C(=O)Nc1ccc(F)cc1`, the inhibition was -13.8% (inactive).

On to `C[C@@H]1CN([C@H](C)CO)C(=O)c2cc(-c3ccc(F)cc3)cnc2O[C@@H]1CN(C)C(=O)C1CCC1`, for which the inhibition was 8.32% (inactive).

Consider `Cc1ccc(S(=O)(=O)N(C)C[C@@H]2Oc3ccc(NC(=O)C4CCCCC4)cc3CC(=O)N([C@@H](C)CO)C[C@H]2C)cc1`, for which the inhibition is -6.23% (inactive).

As for `CC(=O)N(C)C[C@@H]1Oc2cc(-c3cccc(F)c3)ccc2S(=O)(=O)N([C@H](C)CO)C[C@H]1C`, the inhibition was -1.69% (inactive).

Consider `COc1cccc(S(=O)(=O)N(C)C[C@@H]2Oc3ncc(-c4cccc(C(=O)N(C)C)c4)cc3C(=O)N([C@H](C)CO)C[C@@H]2C)c1`, for which the inhibition was 5.93% (inactive).

Regarding `C[C@H]1CN([C@@H](C)CO)S(=O)(=O)c2ccc(Br)cc2O[C@H]1CN(C)C(=O)c1cnccn1`, the inhibition is -5.84% (inactive).

For the compound `Cc1ccccc1-c1ccc2c(c1)O[C@@H](CN(C)Cc1ccc(C(=O)O)cc1)[C@H](C)CN([C@H](C)CO)S2(=O)=O`, the inhibition was -1.98% (inactive).

Turning to `COCC#Cc1ccc2c(c1)O[C@H](CN(C)C(=O)CC1CC1)[C@@H](C)CN([C@@H](C)CO)S2(=O)=O`, the inhibition is 8.01% (inactive).

In the case of `COc1ccc(-c2cnc3c(c2)C(=O)N([C@@H](C)CO)C[C@@H](C)[C@H](CN(C)C)O3)cc1`, the inhibition is 9.08% (inactive).

In the case of `COc1ccc(CN(C)C[C@H]2OCCCC[C@H](C)Oc3ccc(NS(=O)(=O)c4ccc(C)cc4)cc3C(=O)N([C@@H](C)CO)C[C@H]2C)cc1`, the inhibition is 2.76% (inactive).

With `C[C@@H]1CN([C@H](C)CO)S(=O)(=O)c2ccc(C#CCN(C)C)cc2O[C@H]1CN(C)C(=O)CC1CC1`, the inhibition was 2.71% (inactive).

Take `C[C@@H](NC(=O)C[C@H]1C[C@@H]2c3cc(NC(=O)C4CCC4)ccc3O[C@@H]2[C@@H](CO)O1)c1ccccc1`: the inhibition is -3.13% (inactive).

As for `C[C@H](CO)N1C[C@H](C)[C@@H](CN(C)C(=O)Nc2ccc3c(c2)OCO3)Oc2ccc(NS(=O)(=O)c3ccc(Cl)cc3)cc2CC1=O`, the inhibition was 1.14% (inactive).

Regarding `COc1ccc(NC(=O)Nc2ccc3c(c2)C(=O)N([C@@H](C)CO)C[C@@H](C)[C@H](CN(C)C(=O)CCC(F)(F)F)OCCCC[C@@H](C)O3)cc1`, the inhibition was -1.97% (inactive).

On to `O=C(C[C@@H]1C[C@@H]2c3cc(NC(=O)C4CCOCC4)ccc3O[C@@H]2[C@@H](CO)O1)NC1CCCCC1`, for which the inhibition was 0.0335% (inactive).

For the compound `CCCC#Cc1cnc2c(c1)C(=O)N([C@@H](C)CO)C[C@@H](C)[C@@H](CN(C)Cc1ccccc1F)O2`, the inhibition was 4.92% (inactive).

With `CC(C)CC#Cc1ccc2c(c1)O[C@H](CN(C)C(=O)CC1CC1)[C@@H](C)CN([C@@H](C)CO)S2(=O)=O`, the inhibition was -15.5% (inactive).

On to `CN(C)C(=O)C[C@@H]1C[C@@H]2c3cc(NC(=O)C4CCOCC4)ccc3O[C@@H]2[C@@H](CO)O1`, for which the inhibition was -0.279% (inactive).

Regarding `CC(=O)N(C)C[C@H]1Oc2ncc(C#CC3(O)CCCC3)cc2C(=O)N([C@@H](C)CO)C[C@@H]1C`, the inhibition is 4.16% (inactive).

For `C/C=C/c1cnc2c(c1)C(=O)N([C@@H](C)CO)C[C@@H](C)[C@H](CN(C)Cc1ccccc1)O2`, the inhibition is 1.34% (inactive).

On to `C[C@@H]1CN([C@@H](C)CO)S(=O)(=O)c2ccc(C#CCN(C)C)cc2O[C@@H]1CN(C)S(=O)(=O)c1cccc(F)c1`, for which the inhibition was -0.392% (inactive).

Regarding `C[C@H](CO)N1C[C@H](C)[C@@H](CN(C)S(=O)(=O)c2cccc(F)c2)Oc2cc(C#CCN(C)C)ccc2S1(=O)=O`, the inhibition was 0.824% (inactive).

Turning to `C[C@@H]1CN([C@@H](C)CO)C(=O)c2c(c3ccccc3n2C)-c2ccccc2CO[C@@H]1CN(C)S(=O)(=O)c1ccc(F)cc1`, the inhibition is -1.17% (inactive).

Regarding `O=C(C[C@H]1C[C@H]2c3cc(NC(=O)Nc4ccc(F)cc4)ccc3O[C@H]2[C@H](CO)O1)NCC1CC1`, the inhibition was 5.06% (inactive).

`C[C@@H]1CN([C@H](C)CO)C(=O)c2cc(C#Cc3ccncc3)cnc2O[C@H]1CN(C)Cc1ccncc1`: the inhibition was 6.93% (inactive).

In the case of `O=C(C[C@H]1C[C@@H]2c3cc(NC(=O)c4cccnc4)ccc3O[C@@H]2[C@@H](CO)O1)NCc1ccccc1F`, the inhibition was -0.738% (inactive).

As for `C[C@@H]1CN([C@@H](C)CO)C(=O)Cc2cc(NS(C)(=O)=O)ccc2O[C@H]1CN(C)S(=O)(=O)c1ccc(F)cc1`, the inhibition was 5.39% (inactive).

Consider `CCC(=O)N(C)C[C@H]1Oc2cc(C#CCOC)ccc2S(=O)(=O)N([C@H](C)CO)C[C@H]1C`, for which the inhibition was -1.1% (inactive).

Turning to `O=C(C[C@H]1C=C[C@H](NC(=O)CN2CCOCC2)[C@@H](CO)O1)NCc1cccc(F)c1`, the inhibition was -94.1% (inactive).

On to `CC(C)CC#Cc1ccc2c(c1)O[C@H](CN(C)C(=O)c1cccnc1)[C@@H](C)CN([C@H](C)CO)S2(=O)=O`, for which the inhibition was 0.112% (inactive).

With `CCC(=O)N(C)C[C@@H]1Oc2cc(-c3ccc(OC)cc3)ccc2S(=O)(=O)N([C@@H](C)CO)C[C@H]1C`, the inhibition is 1.75% (inactive).

`C[C@@H]1CN([C@H](C)CO)S(=O)(=O)c2ccc(/C=C/c3ccccc3)cc2O[C@@H]1CN(C)Cc1ccccc1`: the inhibition is 9.82% (inactive).

`C[C@H](CO)N1C[C@H](C)[C@H](CN(C)CC2CCCC2)Oc2ncc(Br)cc2C1=O`: the inhibition was 0.26% (inactive).

Turning to `CNC[C@H]1Oc2cc(C#CCOC)ccc2S(=O)(=O)N([C@@H](C)CO)C[C@H]1C`, the inhibition is -0.881% (inactive).

For `CCCNC(=O)N(C)C[C@H]1Oc2ncc(C#Cc3ccncc3)cc2C(=O)N([C@@H](C)CO)C[C@@H]1C`, the inhibition was 4.58% (inactive).

With `C[C@@H]1CN([C@H](C)CO)S(=O)(=O)c2ccc(/C=C/c3ccccc3)cc2O[C@@H]1CN(C)C(=O)Nc1ccc(F)cc1`, the inhibition is -10.2% (inactive).

Consider `CCCNC(=O)C[C@H]1C[C@@H]2c3cc(NC(=O)c4ccc5c(c4)OCO5)ccc3O[C@@H]2[C@@H](CO)O1`, for which the inhibition was 7.66% (inactive).

On to `C[C@@H]1CN([C@@H](C)CO)S(=O)(=O)c2ccc(C#Cc3ccccc3F)cc2O[C@H]1CN(C)C(=O)c1ccc2c(c1)OCO2`, for which the inhibition was -0.635% (inactive).

For `CC(C)CC#Cc1ccc2c(c1)O[C@@H](CN(C)C(=O)c1ccccc1F)[C@H](C)CN([C@H](C)CO)S2(=O)=O`, the inhibition was -7.41% (inactive).

On to `COc1ccccc1CNC(=O)C[C@@H]1C[C@@H]2c3cc(NC(=O)C4CCOCC4)ccc3O[C@@H]2[C@@H](CO)O1`, for which the inhibition was -2.77% (inactive).

Turning to `C[C@H](O)C#Cc1cnc2c(c1)C(=O)N([C@@H](C)CO)C[C@H](C)[C@@H](CN(C)C(=O)c1ccncc1)O2`, the inhibition is 0.0295% (inactive).

Take `CCCC#Cc1ccc2c(c1)O[C@H](CN(C)C(=O)c1ccncc1)[C@H](C)CN([C@H](C)CO)S2(=O)=O`: the inhibition is 5.45% (inactive).

Consider `CC(C)NC(=O)N(C)C[C@H]1Oc2cc(C#Cc3ccccn3)ccc2S(=O)(=O)N([C@H](C)CO)C[C@@H]1C`, for which the inhibition is 4.46% (inactive).

On to `COc1ccc(NC(=O)N(C)C[C@@H]2OCc3ccccc3-c3c(n(C)c4ccccc34)C(=O)N([C@H](C)CO)C[C@H]2C)cc1`, for which the inhibition is -10.2% (inactive).

With `C[C@H](CO)N1C[C@H](C)[C@@H](CN(C)C)Oc2cc(C#Cc3ccccc3)ccc2S1(=O)=O`, the inhibition is -6.31% (inactive).

As for `C[C@@H]1CN([C@@H](C)CO)C(=O)c2cc(C#Cc3ccncc3)cnc2O[C@@H]1CN(C)C(=O)CN(C)C`, the inhibition is 3.43% (inactive).

As to `COCC(=O)N(C)C[C@@H]1Oc2cc(C3=CCCC3)ccc2S(=O)(=O)N([C@@H](C)CO)C[C@H]1C`, the inhibition was -2.03% (inactive).

`C[C@@H]1CN([C@@H](C)CO)S(=O)(=O)c2ccc(C#Cc3cccnc3)cc2O[C@@H]1CN(C)C(=O)CN(C)C`: the inhibition was 0.378% (inactive).

On to `COc1cccc(-c2cnc3c(c2)C(=O)N([C@@H](C)CO)C[C@@H](C)[C@H](CN(C)C(=O)CN(C)C)O3)c1`, for which the inhibition was 8.01% (inactive).

As for `COCC#Cc1cnc2c(c1)C(=O)N([C@H](C)CO)C[C@H](C)[C@H](CN(C)C(=O)Cc1cccnc1)O2`, the inhibition is -0.822% (inactive).

In the case of `Cc1noc(C)c1S(=O)(=O)Nc1ccc2c(c1)C(=O)N([C@H](C)CO)C[C@@H](C)[C@@H](CN(C)S(=O)(=O)c1ccc(Cl)cc1)O2`, the inhibition is -1.25% (inactive).

In the case of `C[C@H](O)C#Cc1ccc2c(c1)O[C@H](CN(C)Cc1cccnc1)[C@H](C)CN([C@H](C)CO)S2(=O)=O`, the inhibition was 2.25% (inactive).

As to `C[C@@H]1CN([C@@H](C)CO)C(=O)Cc2cc(NC(=O)C3CC3)ccc2O[C@H]1CN(C)C(=O)NC1CCCCC1`, the inhibition was 4.29% (inactive).

`C[C@H](CO)N1C[C@H](C)[C@@H](CN(C)S(=O)(=O)c2cccc(F)c2)Oc2ncc(-c3cccc(F)c3)cc2C1=O`: the inhibition is -2.04% (inactive).

The term inhibition denotes the relative decrease from the control value, in per cent.
